This note sets out measurements from PubChem BioAssay (EPA / NIEHS).

Several values for one entry are separate records, joined by “and”; a condition that tells them apart may be missing. Identical values can stand only once. Activity calls are given as the source filed them. Rule for the calls: active = hit-call score of the fitted dose curve at least 0.9, where 1 is the maximum; inactive = score below 0.9.

Read-out in this experiment: Monokine induced gamma interferon (MIG), CXCL9 (gene 4283)
Description: BSK_hDFCGF_MIG: BioMAP Diversity Plus: hDFCGF Assay for Monokine induced gamma interferon (MIG) Biomarker Activity (AID 2283063). To be noted: primary human foreskin fibroblasts; actives raise or lower the signal. As for the experimental part:
BSK_hDFCGF is a cell-based, multiplexed-readout assay that uses foreskin fibroblast, a human skin primary cell, with measurements taken at 24 hours after chemical dosing in a 96-well plate.BSK_hDFCGF_MIG is an assay component measured in the BSK_hDFCGF assay. It measures MIG antibody related to regulation of gene expression using ELISA technology.Data from the assay component BSK_hDFCGF_MIG was analyzed into 1 assay endpoint. This assay endpoint, BSK_hDFCGF_MIG, was analyzed with bidirectional fitting relative to DMSO as the negative control and baseline of activity. Using a type of binding reporter, gain or loss-of-signal activity can be used to understand changes in the signaling as they relate to the gene CXCL9. Furthermore, this assay endpoint can be referred to as a primary readout, because this assay has produced multiple assay endpoints where this one serves a signaling function. To generalize the intended target to other relatable targets, this assay endpoint is annotated to the cytokine intended target family, where the subfamily is chemotactic factor.
The levels of cell surface (or secreted, indicated by the prefix "s") biomarker endpoints were measured by ELISA. Overt cytotoxicity to cells in confluent adherent cultures (all systems other than the BT system) was assessed by measuring total protein levels using sulforhodamine B (SRB) staining in parallel cultures at the time of biomarker measurements, indicated as SRB endpoints. For proliferation assays for adherent cell types, individual cell types are cultured at sub-confluence and relative cell numbers quantified by SRB staining at time points optimized for each system (48 h: 3C and CASM3C systems; 72 h: BT and HDF3CGF systems; 96 h: SAg system). SRB was performed by staining cells with 0.1% SRB after fixation with 10% TCA and reading wells at 560 nm.Viability and proliferation of PBMC (T cells) was quantified by Alamar Blue reduction for the SAg and BT systems. For PBMC viability (referred to as PBMC Cytotoxicity within the assay endpoint names), cells were plated (75,000/well in a 96-well plate) and then chemical samples added for 1 h before addition of activators, SEB and TSST-1 (20 ng/mL final concentration each). Cells were incubated for 90 h. Then, Alamar Blue (20 uL/well) (Invitrogen, Cat DAL1100) was added for 6 h, and the plates were read with a fluorescence microplate reader at 546/580 nm (excitation/emission). For PBMC proliferation, cells were plated and activated as above but incubated for only 16 h prior to addition of Alamar Blue. Plates were read after 6 h.
As for `CCCCOCCOCCO`, the outcome was inactive.

Take `Nc1ccc(N)c([N+](=O)[O-])c1`: the result was inactive. On to `C=C(C)C(=O)OCCC(F)(F)C(F)(F)C(F)(F)C(F)(F)C(F)(F)C(F)(F)C(F)(F)C(F)(F)F`, for which the result was inactive. The same measure, in the same setting: in the case of `CC(C)CCCC(C)(C)O` it was “inactive”. Still for that read-out and setting: in the case of `OCCN1CCOCC1` it was “inactive”. Turning to `C#C[C@]1(O)CC[C@H]2[C@@H]3CCc4cc(O)ccc4[C@H]3CC[C@@]21C`, the result was inactive.

Regarding `c1ccc(Sc2ccccc2)cc1`, the outcome was inactive. `CC(=O)CCC=C(C)CCC=C(C)C`: the result was inactive. On the same count and under the same terms, for `CC(=O)OCC=C(C)CCC=C(C)CCC=C(C)C` the value was “inactive”; for `CC(C)Cc1ccc(C(C)C(=O)O)cc1` (stereo not given), “inactive”; for `NC(=O)c1c(Cl)cccc1Cl`, “inactive”. The same measure, in the same setting: in the case of `CCCCCCCC1CCCC1=O` (stereo not given) it was “inactive”. As for `CCCCN(CCO)CCO`, the result was inactive.

For `CC(=O)OC(C)(C)C1CC=C(C)CC1` (stereo not given), the result was inactive.

With `CC1=CC(C)C(C=O)C(C)C1` (stereo not given) (tested in a mixture with another compound), the outcome was inactive.

As to `CC(C)(C)c1cccc(O)c1`, the outcome was inactive. Still for that read-out and setting: in the case of `COc1ccccc1NC(=O)CC(C)=O` it was “inactive”; in that of `CC1(C)[C@H](C=C(Cl)Cl)[C@H]1C(=O)OCc1cccc(Oc2ccccc2)c1`, “inactive”. For the compound `O=C(c1ccc(OCCN2CCCCC2)cc1)c1c(-c2ccc(O)cc2)sc2cc(O)ccc12`, the AC50 is 32.1 µM (active). Regarding `CCCCCCCCCC(=O)OCC`, the outcome was inactive. With `CC(=O)c1ccc(C)cc1`, the outcome was inactive. Still for that read-out and setting: in the case of `CCCO[Si](OCCC)(OCCC)OCCC` it was “inactive”. The same measure, in the same setting: in the case of `c1ccc2c(c1)-c1ccc3ccc4cccc5cc-2c1c3c45` it was “inactive”; in that of `CC(C)(CO)CO`, “inactive”.

For the compound `CC/C(=C(\c1ccccc1)c1ccc(OCCN(C)C)cc1)c1ccccc1`, the AC50 is 9.37 µM (active) and 11 µM (active).

For `C=C(F)C(=O)OC(C(F)(F)F)C(F)(F)F`, the result was inactive. Same read-out and setting: in the case of `COC(=O)c1ccc(C(=O)OC)cc1` it was “inactive”. Consider `O=C(O)C(F)(F)OC(F)(F)C(F)(F)OC(F)(F)C(F)(F)C(F)(F)C(F)(F)F`, for which the half-maximal activity concentration (AC50) was 12 µM (active) and 48.6 µM (active). `CCn1cc(C(=O)O)c(=O)c2ccc(C)nc21`: the result was inactive. Consider `C=C1CC/C=C(\C)CC[C@@H]2[C@@H]1CC2(C)C`, for which the half-maximal activity concentration (AC50) is 33.9 µM (active). Turning to `CCOC(=O)CCCCCCCCC(=O)OCC`, the outcome was inactive. On to `CCCCCCCCCCCCS`, for which the concentration at half-maximal activity (AC50) is 17 µM (active). On to `C[C@]12CC[C@@H]3c4ccc(O)cc4CC[C@H]3[C@@H]1CC[C@@H]2O`, for which the outcome was inactive. Regarding `O=C1OC2(c3ccc(O)cc3Oc3cc(O)ccc32)c2ccccc21`, the outcome was inactive.

Take `CCC(=O)OCC=Cc1ccccc1`: the outcome was inactive. Same read-out and setting: in the case of `O=C(O)C(F)(F)C(F)(F)C(F)(F)C(F)(F)C(F)(F)C(F)(F)C(F)(F)C(F)F` it was “inactive”. With `c1ccc(OCCOc2ccccc2)cc1`, the result was inactive. In the case of `C=CC(=O)OCC(CO)(COC(=O)C=C)COC(=O)C=C`, the half-maximal activity concentration (AC50) is 0.0177 µM (active).

On to `O=S(=O)(O)C(F)(F)C(F)(F)OC(F)(F)C(F)(F)F`, for which the outcome was inactive. Consider `OCC(F)(OC(F)(F)C(F)(OC(F)(F)C(F)(F)C(F)(F)F)C(F)(F)F)C(F)(F)F` (stereo not given), for which the concentration at half-maximal activity (AC50) was 2.24 µM (active) and 2.52 µM (active).
